The values below come from PubChem BioAssay AID540333 (Southern Research Specialized Biocontainment Screening …, 2011).

Hit rate of the full screen: of about 10,000 compounds, about 320 (3.2%) were called active. What follows is part of a selection rich in actives, with near analogues and random picks from the rest. Unmarked numbers belong to inactive results. Cut-off read from the data, not from the text of the source: active = CPE inhibition mostly above about 9.1% (no sharp cut-off); inactive = mostly below about 7.2%.

The assay in a line: antivirals protecting cells from dengue CPE – CPE readout, HTS (AID 540333). Conditions: Dengue virus CPE inhibition in host cells, at 20 µM; hits give high values.
Regarding `Fc1cccc2sc(Nc3nc4ccccc4s3)nc12`, the CPE inhibition was 0.65%.

Regarding `COC(=O)c1sccc1N/N=C/c1cccc(OC)c1O`, the CPE inhibition was 2.21%.

On to `O=C(O)c1ccc(NC(=O)c2cccc(N3C(=O)C4C5CCC(C5)C4C3=O)c2)cc1` (stereo unspecified), for which the CPE inhibition was 1.22%. With `CCOC(=O)/C(N=Nc1sc(C(=O)OC)c(C)c1C(=O)OCC)=C(\O)CCl` the figure was 0.165%. Take `CCn1cc([N+](=O)[O-])c(C(=O)Nc2ccn(C34CC5CC(CC(C5)C3)C4)n2)n1`: the CPE inhibition is 0.05%. The entry for `Cc1cc(=O)[nH]c(N/N=C/c2ccc(Br)s2)n1` is “inactive”.

In the case of `CN(C)c1ccc(N=Nc2ccccc2C(=O)OCC(=O)NCC2CCCCC2)cc1`, the CPE inhibition was 0.995%. For the molecule `O=C1CN(C(=O)CSc2nnc(Nc3ccccc3)s2)c2ccccc2N1`, the CPE inhibition entry is “inactive”. With `CC(=O)c1ccc(NC(=O)CN2C(=O)/C(=C/C=C/c3ccccc3)SC2=S)cc1` the figure was 0.165%; with `CC(C)(C)OC(=O)N1CCC(NC(=O)c2ncn(Cc3ccccc3)c2C(=O)NC2CCN(C(=O)OC(C)(C)C)CC2)CC1`, 39.3% (active); with `Cc1ccc([N+](=O)[O-])cc1S(=O)(=O)NCCc1c(C)[nH]c2c(C)cccc12`, 0.035%. As for `O=C(C[n+]1cc(-c2ccccc2)n2c1CCC2)N1c2ccccc2Sc2ccccc21`, the CPE inhibition is 2.94%. The figure for `CON1C(=O)C(=O)N(OC)C2CCCCCC21` (stereo unspecified) is 0.76%; for `COc1ccc(NCc2ccc([N+](=O)[O-])s2)c(OC)c1` it is 11.8% (active). With `S=C(Nc1ccc(Br)cc1)NC1CCCCC1`, the CPE inhibition was 4.99%. On to `CCOc1ccc(S(=O)(=O)N2CCN(C(=S)NCc3ccco3)CC2)cc1`, for which the CPE inhibition is 0.65%. With `O=C(COc1cccc2c1CCN(Cc1ccc(Br)cc1)C2=O)NCc1ccco1` the figure was 13.9% (active); with `CC(C)c1ccc(NCCC(=O)c2ccc(Br)cc2)cc1`, “inactive”.

With `CCOC(=O)c1cc(-c2ccccc2)sc1NC(=O)CC`, the CPE inhibition entry is “inactive”. Take `O=[N+]([O-])c1cccc(/C=N/Nc2nc(NCc3ccccc3)nc(N3CCOCC3)n2)c1`: the CPE inhibition is 1.39%. As to `CC(C)Oc1ccc(C(CC(=O)N(C)CCC#N)c2ccc(F)cc2)cc1` (stereo unspecified), the CPE inhibition is 0.65%. In the case of `COc1ccc(/C=C/c2nnc(NC(=O)CSc3ccc(Cl)cc3)s2)cc1`, the CPE inhibition was 12.2% (active). The figure for `CCn1nc(C(=O)Nc2nc3ccccc3[nH]2)c2ccccc2c1=O` is 0.06%; for `COCCNC(=S)N/N=C(\C)c1ccccc1OC` it is 0.125%. On to `CCn1c(SCC(=O)N2c3ccccc3CCc3ccccc32)nnc1-c1ccc(OC)cc1`, for which the CPE inhibition is 1.05%.

Turning to `Cc1ccc2c(c1)/C(=N/N1C(=O)c3ccccc3C1=O)C(=O)N2`, the CPE inhibition entry is “inactive”.

In the case of `COC(=O)c1c(NC(=O)CN2C(=O)NC(CCc3ccccc3)C2=O)sc2c1CCCCC2` (stereo unspecified), the CPE inhibition was 25.6% (active). As for `S=c1[nH]nc(COc2ccccc2)n1/N=C/c1cccs1`, the CPE inhibition result is “inactive”. The figure for `Cc1cc(-c2n[nH]c(=S)n2/N=C/c2cccc([N+](=O)[O-])c2)n[nH]1` is 0.265%; for `Cc1cccn2c(=O)c(/C=C(\C#N)C(N)=O)c(N3CCN(Cc4ccc5c(c4)OCO5)CC3)nc12` it is 0.905%. The figure for `COc1ccc(C)cc1NCC(=O)Nc1ccc(C(C)(C)C)cc1` is 15.4% (active). The figure for `O=C(c1cc(-c2ccccc2)nn1CC1CC(c2cccnc2)=NO1)N1CCOCC1` (stereo unspecified) is 0.185%; for `Cc1cccc(C)c1-n1c(C)cc(/C=N\NC(=O)CC(=O)NC2CCCCC2)c1C` it is 0.17%; for `CCOc1cccc(/C=N/NC(=S)Nc2cc(S(=O)(=O)N3CCOCC3)ccc2N2CCOCC2)c1O` it is “inactive”.

Consider `Cc1nn(C)c(C(=O)NCc2ccc(Cl)cc2)c1Cl`, for which the CPE inhibition was 0.24%. The figure for `CCOC(=O)CN1C(=O)S/C(=C/c2ccc3c(c2)n(C)c(=O)n3C)C1=O` is 0.01%; for `Fc1cccc2sc(Nc3nc4cc5c(cc4s3)OCO5)nc12` it is 13.5% (active); for `COc1ccc(-c2c(-c3cc(OC)cc(OC)c3)n(C)c3ccc(-c4cccc5[nH]ccc45)cc23)cc1` it is 3.95%.

For `COc1ccc2[nH]c(O)c(N=NC(=N)N)c2c1`, the CPE inhibition is 0.45%. With `Cc1ccc(S(=O)(=O)N2CCCCCC2)cc1[N+](=O)[O-]` the entry was “inactive”. As to `CCOC(=O)c1c(NC(NC(C)=O)C(Cl)(Cl)Cl)sc2c1CCCC2` (stereo unspecified), the CPE inhibition was 13% (active).

As to `Oc1c(C=C2N=c3ccccc3=N2)sc(=S)n1-c1ccccc1`, the CPE inhibition was 1.34%. In the case of `C/C(=N\Nc1ccc(Cl)c(Cl)c1)c1ccc(-n2ccnc2)cc1`, the CPE inhibition result was “inactive”. The figure for `O=c1c2ccccc2sc2ccc(Cl)cc12` is 0.48%; for `C[C@]12C(=O)N(c3ccc(F)cc3)C(=O)N1[C@H]1c3ccccc3OC[C@@H]1[C@H]2c1ccccc1` it is 1.73%. As for `Cc1ccccc1N=Cc1cc2c(cc1O)OC(N)=C(C#N)C2c1ccccc1` (stereo unspecified), the CPE inhibition was 0.055%. The entry for `CCCCN1CC(=O)N2[C@H](c3ccc(OC)cc3)[C@@H]3C(=O)N(CC)C(=O)[C@@H]3[C@]2(C)C1=O` is “inactive”; for `Cc1nn(-c2ccccc2)c(Cl)c1/C=C(\C#N)C(=O)NC(C)C` it is 20% (active); for `CC(=O)c1ccc(NC(=O)/C=C/c2ccc(C)cc2)cc1` it is 4.66%. On to `O=C(C[n+]1cc(-c2ccccc2)n2c1CCC2)Nc1nc(-c2ccc(F)cc2)cs1`, for which the CPE inhibition is 17% (active). The entry for `CC(C)C(=O)NC(=S)Nc1ccc(S(=O)(=O)N2CCCC2)cc1` is “inactive”. With `COc1ccc(C2CC(c3ccccc3)=NN2C(=O)COC(=O)C2CC2)cc1` (stereo unspecified) the figure was 1.49%; with `COc1ccc(OC)c(/C=C/C(=O)OCC(=O)Nc2cccc(Oc3ccccc3)c2)c1`, 0.45%. With `CNC(=S)N(Cc1cccs1)Cc1cc2cc(OC)ccc2[nH]c1=O` the entry was “inactive”; with `O=C1CN(C(=O)COc2ccc(Br)cc2F)c2ccccc2N1`, “inactive”; with `Cc1nn(-c2ccccc2)c(N2CCCC2)c1/C=N/NC(=S)Nc1ccccc1F`, 13.2% (active). For the molecule `CC(=O)Nc1ccc(OCC(=O)NCCc2ccc(Cl)cc2)cc1`, the CPE inhibition result was “inactive”. With `CC(Sc1nnc(NC2CCCCC2)s1)C(=O)Nc1ccc2c(c1)C(=O)c1ccccc1C2=O` (stereo unspecified) the figure was 11.9% (active); with `O=C(NC(=S)Nc1ccc(Cc2ccncc2)cc1)c1ccccc1`, 0.355%. As for `COC(=O)CCC(=O)NC(=S)Nc1ccc(S(=O)(=O)Nc2cc(OC)nc(OC)n2)cc1`, the CPE inhibition was 1.88%. For the molecule `COc1ccc(-c2cc(C(=O)OCC(=O)Nc3ccc4c(c3)OCO4)c3ccccc3n2)cc1`, the CPE inhibition is 0.175%.

As to `Cc1ccc(CN2C(=O)C(CC(C)C)Nc3ncnc(N4CCN(c5ccccn5)CC4)c32)cc1` (stereo unspecified), the CPE inhibition was 2.52%. Regarding `O=C(c1cc([N+](=O)[O-])ccc1N1CCCCC1)N1CCCC1`, the CPE inhibition is 0.545%. With `O=C(NN1C(=O)/C(=C\c2cccnc2)SC1=S)C(c1ccccc1)c1ccccc1` the entry was “inactive”.

As to `CN(c1cccc(NC(=O)CN(c2ccc(Cl)c(Cl)c2)S(=O)(=O)c2ccccc2)c1)S(C)(=O)=O`, the CPE inhibition was 5.86%. With `Cc1ccc(NC(=O)CNc2ccc(Cl)cc2F)cc1` the figure was 0.58%; with `COc1cc(OC)cc(-c2c(C#Cc3ccsc3)c3cc(-c4cccc5[nH]ccc45)ccc3n2C)c1`, 6.79%; with `Cc1ccc(C(=O)Nc2nnc(SCC(=O)N3CCCc4ccccc43)s2)cc1`, 0.06%. With `CCOC(=O)c1ccc(NC(=O)c2c(N)n(Cc3ccccc3)c(=O)[nH]c2=O)cc1`, the CPE inhibition result is “inactive”. In the case of `C=CCn1c(SCC(=O)c2[nH]c(C)c(C(=O)OCC)c2C)nc2scc(-c3ccc(OC)cc3)c2c1=O`, the CPE inhibition entry was “inactive”. Consider `Cc1ccc(CCc2nnc(SCC(=O)Nc3ccccc3Cl)n2-c2ccccc2)o1`, for which the CPE inhibition was 0.905%.

With `CCCCCCn1nc(C(=O)Nc2nc3c(s2)CCCC3)c2ccccc2c1=O`, the CPE inhibition was 29% (active).

As to `CCCCC[C@H]1CN(CCCC)C(=O)[C@@H]1CC(=O)NCc1ccccc1`, the CPE inhibition was 3.67%.

With `COC(=O)c1c(NC(=O)CN2CCC3(O)CCCCC3C2c2cc(OC)ccc2OC)sc(C)c1C` (stereo unspecified), the CPE inhibition is 11.8% (active). With `Cc1ccc(NC(=O)COC(=O)c2ccccc2Nc2ccccc2)cc1` the figure was 1.36%. Take `CS(=O)(=O)N(CC(=O)N/N=C/c1ccco1)c1ccccc1Br`: the CPE inhibition is 0.19%. The figure for `COc1ccc(C(=O)OC(C)C(=O)Nc2cc(C(F)(F)F)ccc2Cl)c(OC)c1OC` (stereo unspecified) is 2.02%; for `S=C(Nc1ccc(Oc2ccccc2)cc1)NC1CCCCCC1` it is 0.02%. The figure for `c1ccc2c(c1)CCN(c1nc(CN3CCOCC3)nc3sc4c(c13)CCCC4)C2` is 7.32%; for `CCn1cc([N+](=O)[O-])nc1C` it is 0.275%; for `Cc1ccc(-c2csc3nc(SCC(=O)N(C)C)n(Cc4ccccc4)c(=O)c23)cc1` it is 21.1% (active). On to `CCOC(=O)c1c(C)[nH]c(C2=NNC(=Nc3ccc(OCC)cc3)SC2)c1C`, for which the CPE inhibition was 13.2% (active).

In the case of `Cc1c(C#N)c(N)nc2c3c(sc12)NC(=O)CC3c1ccc(Cl)cc1` (stereo unspecified), the CPE inhibition was 0.18%.

On to `COc1ccc(-c2nc3ccccn3c2/N=C/c2ccc(OC)c(OC)c2)cc1O`, for which the CPE inhibition is 0.31%. With `COC(=O)c1c(NC(=O)COC(=O)c2ccc(Cl)cc2[N+](=O)[O-])sc2c1CCCCC2` the figure was 3.41%; with `CCOC(=O)c1cc[n+](CC(=O)c2ccc(F)cc2)cc1`, “inactive”; with `CC(=O)NN1C(=O)/C(=C/c2ccc(C(C)C)cc2)SC1=S`, “inactive”. The figure for `CCC(C)c1ccccc1NC(=O)COC(=O)c1ccc2[nH]c3c(c2c1)CCCC3` (stereo unspecified) is 25.9% (active); for `CCOc1cccc(OCCOCCN(C)C)c1` it is “inactive”; for `O=C(NC(=S)Nc1ccccn1)c1ccco1` it is 1.33%.

For `COc1ccc(NC(=O)/C=C/c2ccccc2[N+](=O)[O-])c(OC)c1`, the CPE inhibition is 0.44%.
